Measurements as given in PubChem BioAssay AID1030 (National Center for Advancing Translational Sciences (NCATS), 2008).
The campaign covered roughly 220,000 compounds. About 16,000 (7.3%) were called active. Not shown: some 25% with an inconclusive outcome. The list comes from a sample in which actives are over-represented; it also holds similar structures and randomly drawn compounds. Values without a mark were called inactive. Calls come from the whole dose curve; as a rule, active = well fitted inhibition curve with a large enough effect (not every such curve was filed as active); inconclusive = small, poorly fitted or top-dose-only effect, or another doubt; inactive = no such curve, though single readings can be large or run the other way.

target: Aldehyde dehydrogenase 1A1 (Homo sapiens) (UniProt P00352); experiment: qHTS Assay for Inhibitors of Aldehyde Dehydrogenase 1 (ALDH1A1); details: Purified ALDH1A1, NADH fluorescence, propionaldehyde substrate; series mostly up to 75.3 µM; activity, negative = inhibition: at the top concentration;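 for activity, negative = inhibition: plate controls were no enzyme wells and a reference inhibitor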
Sequence (P00352 whole entry, looked up): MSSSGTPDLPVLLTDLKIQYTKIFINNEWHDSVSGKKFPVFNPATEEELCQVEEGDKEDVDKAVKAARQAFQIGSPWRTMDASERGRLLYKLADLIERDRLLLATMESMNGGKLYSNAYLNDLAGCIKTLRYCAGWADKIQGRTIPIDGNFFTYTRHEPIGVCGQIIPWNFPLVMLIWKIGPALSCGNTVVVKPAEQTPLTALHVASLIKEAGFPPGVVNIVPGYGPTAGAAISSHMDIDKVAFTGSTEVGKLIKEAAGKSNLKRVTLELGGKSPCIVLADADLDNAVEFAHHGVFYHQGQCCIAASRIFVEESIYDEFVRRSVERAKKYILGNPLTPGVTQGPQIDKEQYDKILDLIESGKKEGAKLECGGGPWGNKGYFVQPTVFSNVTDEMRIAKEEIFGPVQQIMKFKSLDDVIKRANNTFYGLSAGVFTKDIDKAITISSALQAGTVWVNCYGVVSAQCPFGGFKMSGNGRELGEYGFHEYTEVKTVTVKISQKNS
Potency is the fitted concentration of half-maximal effect.

| SMILES | activity, negative = inhibition | Potency |
| --- | --- | --- |
| Cc1ccc(CN2CCN(Cc3ccccc3-c3ccco3)CC2CCO)o1 (centres undefined) | 8.18% |  |
| COc1cc(OC)c(C(=O)OCC(=O)N2CC(=O)Nc3ccccc32)cc1OC | -2.57% |  |
| Cn1nnnc1SCC(=O)Nc1nc2ccccc2s1 | -8.43% |  |
| COc1ccc(N=Nc2ccc(O)c(P(=O)(c3ccccc3)c3ccccc3)c2)cc1 | 6.87% |  |
| O=C(NC(=S)Nc1cccc2c(O)cccc12)c1cccc(Br)c1 |  | 3.16 µM (active) |
| O=C(NCc1ccc(Cl)cc1)c1cc(=O)nc2sc(-c3ccccc3)nn12 |  | 5.01 µM (active) |
| O=C(c1cn2ccccc2n1)N1CCc2c([nH]c3ccccc23)C1c1ccccn1 (centres undefined) | 1.57% |  |
| CCCOC(=O)c1ccc(N2C(=O)c3ccccc3C2=O)cc1 | 1.75% |  |
| CCc1nnc(NC(=O)CCN(c2ccc(C)cc2)S(=O)(=O)c2ccccc2)s1 | -0.208% |  |
| COc1ccccc1C1C(C#N)=C(N)Oc2c1c(-c1ccccc1)nn2-c1ccccc1 (centres undefined) | 1.85% |  |
| COc1ccc(CNc2c(CO)cnc3c2cnn3C)cc1 | -13.3% |  |
| CCCn1nc(C(=O)N2CCCc3ccccc32)c2ccccc2c1=O | 0.156% |  |
| Cc1cccc(C(=O)N2CCc3c([nH]c4ccccc34)C2CC(C)C)n1 (centres undefined) | 3.83% |  |
| Cc1ccc(CCCOC(=O)C[N+]2(C)CCCCC2)cc1 | 5.06% |  |
| CCC(c1nnnn1Cc1ccco1)N(CCc1ccccc1)Cc1cc2ccc(OC)cc2[nH]c1=O (centres undefined) |  | 10 µM (active) |
| CCOC(=O)COc1cc(O)c2c(=O)cc(-c3ccccc3)oc2c1 | -1.95% |  |
| CN1CCN(S(=O)(=O)c2cccc(C(=O)N3CCc4ccccc43)c2)CC1 | -2.83% |  |
| O=C(CCc1ccccc1)NCc1cccnc1 | 3.47% |  |
| COc1ccc(Cl)cc1N(CC(=O)N1CCCCC1)S(C)(=O)=O | -4.02% |  |
| CCOC(=O)c1sc2nc(C)nc(Nc3ccc(OC)c(OC)c3)c2c1C | -1.57% |  |
| CC(CNC(=O)c1ccc(N)cc1)NC(=O)c1ccc(N)cc1 (centres undefined) | 12.3% |  |
| COc1cc(S(=O)(=O)N2CCOCC2)ccc1NC(=O)COc1ccc(N(C)S(=O)(=O)c2ccc(C)cc2)cc1 | 11.5% |  |
| Cc1ccc(SC(C)C(=O)NCc2ccc(F)cc2)cc1 (centres undefined) | 10.6% |  |

| SMILES | activity, negative = inhibition | Potency |
| --- | --- | --- |
| O=C(Nc1ncc2c(n1)CC(c1ccco1)CC2=O)c1ccc(Cl)cc1 (centres undefined) |  | 10 µM (active) |
| Cn1c(CC(=O)Nc2ccccc2)nnc1SCC(=O)c1ccccc1 |  | 7.08 µM (active) |
| O=C(CCCc1ccccc1)NCc1ccccc1 | -5.53% |  |
| COc1cccc2c1OCC1COc3c(c(=O)n(C)c(=O)n3C)C21 (centres undefined) | 8.66% |  |
| CCOc1ccc(CN2CCN(Cc3ccon3)CC2CCO)cc1 (centres undefined) | -7.29% |  |
| O=C1CC2(CC(c3ccc(Cl)cc3)=NO2)C(=O)N1c1ccccc1 (centres undefined) | -7.62% |  |
| NNC(=O)C1CCCn2c1nc1sc3c(c1c2=O)CCCC3 (centres undefined) |  | 12.6 µM (active) |
| FC(F)(F)c1ccnc(Oc2ccc(C3=NCCS3)cc2)c1 | -6.21% |  |
| O=C(CCNS(=O)(=O)c1ccc(Br)s1)NCc1ccccc1Cl | 3.59% |  |
| CCOc1ccc2sc(NS(=O)(=O)c3ccc(N)cc3)nc2c1 | 6.19% |  |
| CCn1c(-c2cc(OC)ccc2OC)csc1=Nc1c(C)n(C)n(-c2ccccc2)c1=O |  | 22.4 µM (active) |
| COc1ccc(/C=C/C(=O)Nc2cccnc2)cc1OC | -11.3% |  |
| CCn1cc(CN2CCCC(CNS(=O)(=O)Cc3ccccc3)C2)cn1 (centres undefined) | 5.21% |  |
| O=C(Nc1ccccc1)c1ccc2c(c1)OCO2 | 13.2% |  |
| COc1cccc(CNC(=O)c2n[nH]c3ccccc23)c1 | 0.331% |  |
| COc1ccc2c(CN3CCN(S(=O)(=O)c4cccs4)CC3)cc(=O)oc2c1 |  | 14.1 µM (active) |
| Cn1cc(CN2CCCCC2c2ccccn2)c(-c2ccc3c(c2)OCCO3)n1 (centres undefined) | 0.0519% |  |
| O=C(O)C(c1ccccc1)C1(O)CCCCC1 (centres undefined) | 9.96% |  |
| Cn1nnnc1NCc1ccc(Cl)c(Cl)c1 | 1.56% |  |
| CCC(C)(C)NC(=O)C(c1cccc(OC)c1OC)N(CC(C)C)C(=O)CCC(=O)Nc1cc(C)on1 (centres undefined) | 2.89% |  |
| CCC(C)NC(=O)CCCc1ccccc1 (centres undefined) | 6.92% |  |
| O=C(CN(C(=O)c1csnn1)c1cccc(F)c1)NCc1ccc(F)cc1 | 5.3% |  |
| N#Cc1c(NC(=O)CSc2nc3ccccc3c(=O)n2Cc2ccco2)sc2c1CCCC2 |  | 25.1 µM (active) |

| SMILES | activity, negative = inhibition | Potency |
| --- | --- | --- |
| Cc1cc(C)nc(Nc2ncn[nH]2)n1 | -14.3% |  |
| CSCC(NS(=O)(=O)c1ccc(C)cc1)C(=O)O (centres undefined) | 0.012% |  |
| O=C(CSc1nn(-c2ccc(F)cc2)c(=S)s1)NC1CCS(=O)(=O)C1 (centres undefined) | -4.99% |  |
| CNS(=O)(=O)c1ccc(NC(=O)C2CC(=O)N(c3ccc(Cl)cc3)C2)cc1 (centres undefined) | 5.48% |  |
| COc1ccc(C(=S)Nc2ccccc2)cc1 | -3.12% |  |
| C[C@H](NC(=O)c1ccccc1Cl)C(=O)OCCOc1cccc(Cl)c1 | 4.04% |  |
| Cc1ccn(C(CC(=O)c2ccc(Br)cc2)C(=O)O)n1 (centres undefined) | 0.837% |  |
| O=C(Oc1ccc([N+](=O)[O-])cc1)c1ccc(Cl)c(S(=O)(=O)N2CCCCC2)c1 |  | 12.6 µM (active) |
| Cc1ccc(C2CCN(C(=S)Nc3cccc(Cl)c3)C2)cc1 (centres undefined) | -1.08% |  |
| CN(c1ccc(OCC(=O)OCC(=O)Nc2cccc([N+](=O)[O-])c2)cc1)S(=O)(=O)c1ccc(F)cc1 | 2.62% |  |
| Cc1c(NC(=O)CCCOc2ccccc2)cccc1[N+](=O)[O-] | -17.8% |  |
| CC(C)c1csc(CN2CCC(CO)(Cc3ccccc3)CC2)n1 | 15% |  |
| O=C(CC1NCCc2ccccc21)Nc1cccc(Cl)c1 (centres undefined) | 1.34% |  |
| COCCn1nnnc1C(c1cc2ccc(OC)cc2[nH]c1=O)N1CCc2ccccc2C1 (centres undefined) |  | 25.1 µM (active) |
| COc1ccc(CCNC(=O)CSc2nc3[nH]ncc3c(=O)n2-c2cccc(C(F)(F)F)c2)cc1OC | 3.85% |  |
| c1ccc(Cc2cc[n+](Cc3ccccc3)cc2)cc1 | -6.45% |  |
| NCCC(=O)c1ccccc1N | -18% |  |
| CCOC(=O)c1c(C)[nH]c(C2=NNC(=NC(C)COC)SC2)c1C (centres undefined) |  | 10 µM (active) |
| COc1ccc(N(C)S(=O)(=O)c2cccc3nsnc23)cc1 | 12.9% |  |
| O=C(NNC(=S)Nc1ccc(Br)cc1Cl)c1ccco1 |  | 12.6 µM (active) |
| CN1CCN(c2ccc(NC(=O)c3ccc4c(c3)OCCO4)cc2Cl)CC1 | -6.09% |  |
| COCC1CCCN(Cc2cn[nH]c2-c2cc3ccccc3o2)C1 (centres undefined) | -0.0091% |  |
| Cc1cccc(N2C(=O)C3C(c4ccccc4)OC4(C(=O)c5ccccc5C4=O)C3C2=O)c1 (centres undefined) | -1.19% |  |
